Results reported in ChEMBL document CHEMBL1201862, “PubChem BioAssay data set” (2004).
In all, about 18,000 compounds went through this assay and about 750 (4.2%) were called active. Not shown: some 13% with an inconclusive outcome. The rule behind the calls is not given here. Only a selection was taken, and actives are over-represented in it overall.

Assay: qHTS for Inhibitors of binding or entry into cells for Lassa Virus.

Row | Compound | Potency
1 | CC12C(=O)OC(=O)C1(C)C1CCC2O1 (stereo unspecified) | 562 µM (active)
